From PubChem BioAssay (EPA / NIEHS)
Records with an inconclusive call do not appear. Calls of active or inactive are those of the source. The calls were made as follows, unless noted: active = hit-call score of the fitted dose curve at least 0.9, where 1 is the maximum; inconclusive = response in the unintended direction; inactive = score below 0.9.

How the values were obtained:
[1] = Tanguay_ZF_120hpf_ActivityScore_legacy: (Legacy) Oregon State University Tanguay Lab 120 Hour Post-fertilization zebrafish Assay Score for Activity (AID 2283742)
How it was run: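 Tropical 5D wild-type zebrafish embryos, dechorionated with pronase at 4 hpf, were exposed singly from 6 hpf to 120 hpf statically at 28C in 0.64% DMSO. Malformations and mortality were scored as binary by brightfield, with the activity score combining 18 morphology components.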

[2] = tested on: Thyroperoxidase (TPO), gene 445522; test: CCTE_Simmons_GUA_TPO: CCTE's Guaiacol Assay for Thyroperoxidase (TPO) Inhibition, Simmons Lab (AID 2283750)
How it was run: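 Porcine thyroid microsomes (25 ug) in 200mM potassium phosphate, preincubated 30 s at 37C with compound (8 concentrations, 5 nM–87.5 uM) and 35mM guaiacol; 1mM H2O2 starts reaction. Absorbance change at 450nm over first 80 s; loss of signal versus DMSO, three replicates.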

[3] = STM_H9_OrnithineISnorm_perc: Stemina devTOX quickPredict H9 human embryonic stem cell (hESC)-based Assay for Ornithine (ORN) Metabolite Biomarker, Normalized (AID 2283712; active = hit-call score of the fitted dose curve at least 0.9, where 1 is the maximum; inactive = score below 0.9;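 also: ornithine released into spent medium during last day measured by mass spectrometry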)
How it was run: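 H9 human embryonic stem cells kept pluripotent receive test chemical over 72 h, refreshed daily by media exchange. Media from the closing 24 h is deproteinized and analysed by UPLC-HRMS on an amide column; ornithine signal is scaled to labelled standard and vehicle.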

[4] = ArunA_CellTiter_hNP: Viability Assessment in the ArunA Biomedical's Oris Neural Crest (hNC) Cell Migration Assay (AID 2283753)
How it was run: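 H9-derived hNP1 neuroprogenitors, 60,000/well on Matrigel, cultured 16 h, then 72 h chemical exposure in test medium. Cell titer via CellTiter Aqueous One; positive-direction fit vs DMSO.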

[5] = CEETOX_H295R_MTT_cell_viability: Viability Assessment in the CeeTox HT-H295R MTT Assay (AID 2283718; active = hit-call score of the fitted dose curve at least 0.9, where 1 is the maximum; inactive = score below 0.9;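 as to AC50: curve fitted both ways so AC50 may mark viability loss or gain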)
How it was run: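 H295R cells prestimulated 48 h with 10 uM forskolin, then exposed 48 h to test chemical (0.1% DMSO final). Viability by MTT (0.5 mg/ml, 4 h, 37 C), absorbance 570/650 nm; percent change versus DMSO, bidirectional fit.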

CCCCC(CC)COC(=O)CCCCCCCC(=O)OCC(CC)CCCC (centres undefined)
outcome [1]: inactive

C/C=C/C=C/C(=O)O
outcome [1]: inactive

OCC(O)CO
outcome [1]: inactive

CN(C)CCCN(C)CCCN(C)C
outcome [1]: inactive

CC(C)NCC(O)c1ccc(O)c(O)c1 (centres undefined)
outcome [1]: inactive | AC50 [2]: 7.79 µM (active)

CCCC(=O)O
outcome [1]: inactive

COC(=O)[C@H]1[C@H]2C[C@@H]3c4[nH]c5cc(OC)ccc5c4CCN3C[C@H]2C[C@@H](OC(=O)c2cc(OC)c(OC)c(OC)c2)[C@@H]1OC
outcome [3]: inactive | outcome [1]: inactive | AC50 [4]: 81.8 µM (active)

CC(=O)OC1CC(C)OC(C)O1 (centres undefined)
outcome [1]: inactive

C=CCc1ccc(OC)c(OC)c1
AC50 [5]: 0.102 µM (active) | outcome [1]: inactive

CC(=O)OCC(COC(C)=O)OC(C)=O
outcome [1]: inactive

CN(C)C(=O)NC1(c2ccccc2)CCN(CCC[C@]2(c3ccc(Cl)c(Cl)c3)CCCN(C(=O)c3ccccc3)C2)CC1
outcome [5]: inactive | outcome [1]: inactive

NC1CCCCC1
outcome [1]: inactive

CCCCCCCC(=O)OC
outcome [1]: inactive

CC1(C)C(=O)NC(=O)N1CO
outcome [1]: inactive
